Source: PubChem (several laboratories)
MEKK3 PB1 HTS: MEKK3-MEK5 PB1 interaction, increase or decrease. 290,000 compounds, 1.4% hits. AID 1529. bead-based flow cytometry, Alexa488-MEK5 binding to MEKK3; actives lie on both sides; 0 = blocked by unlabeled MEK5, 100 = vehicle. Q99759. binding response (% of control), % at 10 µM;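 active means binding response more than 3 SD above or below the average of its plate-row segment, actives on both sides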;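 further: Alexa488 bead fluorescence after subtracting the streptavidin-only scavenger bead signal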
MEKK2 WT-MEK5: raises or lowers MEK5 binding to wildtype human MEKK2 PB1 domain; 290,000 compounds, 1.1% hits; bead flow cytometry, Alexa488-MEK5 binding to MEKK2 WT; actives lie on both sides; binding response (% of control), % at 10 µM; in the data active means binding response below about 67% or above about 130%
SKN-1 inh: inhibitors of C. elegans SKN-1; C. elegans VP596 Pgst-4::GFP/RFP ratio, acrylamide-induced, 24 h; inhibition, % at 21.8 µM; 360,000 compounds, 0.49% hits; AID 624304;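 active means interference check ratio from 0.5 to 1.5 plus GFP to RFP signal ratio inhibition reaching or exceeding a fixed threshold, cut at about 30% in these data, passing the limit was not always enough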
MEKK2mut PB1 HTS: signal of MEK5 binding to mutant human MEKK2 PB1 domain; AID 1530; 290,000 compounds, 0.35% hits; percent response, % at 10 µM; bead flow cytometry, Alexa488-MEK5 binding to MEKK2 mutant; in the data active means percent response above about 24%, passing the limit was not always enough
NRP1-CendR mod: modulators of CendR peptide binding to human neuropilin-1; O14786; FAM-RPARPAR peptide binding to NRP-1, fluorescence polarization; inhibition, % at 25 µM; 360,000 compounds, 0.85% hits;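 active means inhibition or corrected inhibition above about 18%, plus a signal ratio from 0.5 to 1.5, limit read from the data, passing the limit was not always enough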
Target sequence (O14786 whole entry, looked up): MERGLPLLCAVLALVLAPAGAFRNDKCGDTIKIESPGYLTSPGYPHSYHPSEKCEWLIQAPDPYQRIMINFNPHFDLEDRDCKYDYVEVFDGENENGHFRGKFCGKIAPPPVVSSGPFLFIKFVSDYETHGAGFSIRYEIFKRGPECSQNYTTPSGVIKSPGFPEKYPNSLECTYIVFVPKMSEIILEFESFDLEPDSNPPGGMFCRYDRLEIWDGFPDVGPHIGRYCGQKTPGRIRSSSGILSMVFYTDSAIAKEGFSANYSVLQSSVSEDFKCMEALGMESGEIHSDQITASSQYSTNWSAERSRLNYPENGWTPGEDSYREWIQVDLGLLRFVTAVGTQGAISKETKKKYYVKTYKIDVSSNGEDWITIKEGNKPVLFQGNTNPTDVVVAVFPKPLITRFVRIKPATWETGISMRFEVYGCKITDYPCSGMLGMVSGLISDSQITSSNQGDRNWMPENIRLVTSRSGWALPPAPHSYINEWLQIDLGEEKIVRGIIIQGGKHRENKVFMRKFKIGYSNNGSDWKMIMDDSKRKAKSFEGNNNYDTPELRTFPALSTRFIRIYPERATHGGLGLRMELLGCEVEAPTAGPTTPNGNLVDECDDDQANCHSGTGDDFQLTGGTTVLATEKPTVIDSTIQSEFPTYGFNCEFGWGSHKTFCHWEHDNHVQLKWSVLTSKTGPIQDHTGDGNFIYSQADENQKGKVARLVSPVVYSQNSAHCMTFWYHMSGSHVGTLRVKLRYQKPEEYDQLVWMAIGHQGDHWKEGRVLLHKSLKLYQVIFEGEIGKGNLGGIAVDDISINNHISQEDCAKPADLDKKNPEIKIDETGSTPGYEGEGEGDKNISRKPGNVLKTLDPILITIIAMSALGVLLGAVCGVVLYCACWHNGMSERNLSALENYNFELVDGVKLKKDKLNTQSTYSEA
MEKK2wt confirm: raises or lowers MEK5 binding to wildtype human MEKK2, retest. binding response (% of control), % at 10 µM. bead flow cytometry, Alexa488-MEK5 binding to MEKK2 WT; actives lie on both sides. shares compounds with MEKK3 PB1 HTS. 5,900 compounds, 2.4% hits. AID 1892; in the data active means binding response below about 16% or above about 210%; inactive means in between
MEKK2mut confirm: signal of MEK5 binding to mutant human MEKK2, retest. AID 1893. percent response, % at 10 µM. 5,900 compounds, 2% hits. shares compounds with MEKK3 PB1 HTS. bead flow cytometry, Alexa488-MEK5 binding to MEKK2 mutant; in the data active means percent response mostly above about 71%, no sharp cut-off; inactive means mostly below about 38%;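 further: higher means compound restores mutant binding toward wildtype level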
MEKK3-MEK5 inh: MEKK3-MEK5 PB1 inhibition, single concentration confirmation; AID 1894; binding response (% of control), % at 10 µM; shares compounds with MEKK3 PB1 HTS; bead flow cytometry, Alexa488-MEK5 binding to MEKK3; hits give low values; 5,900 compounds, 1.8% hits;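 active means binding response below 72% of control, or above a set upper limit, though filed actives all read lower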
Large screens that a line does not name were inactive (follow-up assays come after a bar, where shown); [ ] = another dose, or the depositor's remark. Compounds with a hit are over-represented: about 3.2% of the library has one in this group of screens.

O=C(/C=C/[C@H]1O[C@@H](n2ccc(=O)[nH]c2=O)[C@H](O)[C@@H]1O)NCc1cccs1	none (no result: MEKK3 PB1 HTS, MEKK2 WT-MEK5, MEKK2mut PB1 HTS)
O=C(NNC(=O)C1CC2CCC1C2)c1sc2ccccc2c1Cl (stereo not drawn)	MEKK3 PB1 HTS 149 | MEKK2wt confirm inactive | MEKK2mut confirm inactive | MEKK3-MEK5 inh inactive
CCC1NC(=O)c2cccnc2-n2c1nc1cc(F)ccc1c2=O (stereo not drawn)	none (no result: MEKK3 PB1 HTS, MEKK2 WT-MEK5, MEKK2mut PB1 HTS)
CN1C/C(=C/c2cccnc2)C(=O)/C(=C/c2cccnc2)C1	MEKK3 PB1 HTS 59[inhibitor] | MEKK2wt confirm inactive | MEKK2mut confirm inactive | MEKK3-MEK5 inh inactive
CCNC(=O)C1CCCN(C(=O)c2cccc(C(F)(F)F)c2)CC1 (stereo not drawn)	none (no result: MEKK3 PB1 HTS, MEKK2 WT-MEK5, MEKK2mut PB1 HTS)
COCCNC(=O)C1(C)CCN(C(=O)c2ccc(C(F)(F)F)nc2C)C1 (stereo not drawn)	none (no result: MEKK3 PB1 HTS, MEKK2 WT-MEK5, MEKK2mut PB1 HTS)
O=S(=O)(NC1CCCCC1Nc1ccccc1)c1ccccc1 (stereo not drawn)	MEKK3 PB1 HTS 128.0 | MEKK2wt confirm inactive | MEKK2mut confirm inactive | MEKK3-MEK5 inh 71.0
COc1cc(/C=C2\SC(=S)N(Nc3ccccc3)C2=O)cc(OC)c1OC	none
Cc1ccc(S(=O)(=O)N(C)CC(=O)N2CCCCCC2)cc1	none
COc1cc(/C=N\NC(=O)CNC(=O)C2COc3ccccc3O2)ccc1O (stereo not drawn)	MEKK3 PB1 HTS 134, MEKK2 WT-MEK5 170 | MEKK2wt confirm inactive | MEKK2mut confirm inactive | MEKK3-MEK5 inh inactive
COCCn1nnnc1C(c1ccc(OC)cc1)N1CCN(c2ccccc2F)CC1 (stereo not drawn)	MEKK3 PB1 HTS 122 | MEKK2wt confirm inactive | MEKK2mut confirm inactive | MEKK3-MEK5 inh inactive
O=C(CCNC(=O)c1ccccc1Cl)Nc1ccc2c(c1)OCCO2	none (no result: MEKK3 PB1 HTS, MEKK2 WT-MEK5, MEKK2mut PB1 HTS)
Cc1nn(Cc2cccc(C(=O)O)c2)c(C)c1[N+](=O)[O-]	none
CN(/N=C/C=C/c1ccccc1)C1=NS(=O)(=O)c2ccccc21	MEKK3 PB1 HTS 134 | MEKK2wt confirm inactive | MEKK2mut confirm inactive | MEKK3-MEK5 inh inactive
Cc1nn(-c2ccccc2)c(Cl)c1CN(C(=O)CCl)c1ccc(Cl)cc1	MEKK3 PB1 HTS 145 | MEKK2wt confirm inactive | MEKK2mut confirm inactive | MEKK3-MEK5 inh inactive
O=C(N/N=C/c1cc2ccccc2nc1Cl)[C@H]1C[C@@H]1c1ccccc1	MEKK3 PB1 HTS 168 | MEKK2wt confirm inactive | MEKK2mut confirm inactive | MEKK3-MEK5 inh inactive
CCCCc1ccc(S(=O)(=O)Nc2ccc(C)c(NS(C)(=O)=O)c2)cc1	MEKK3 PB1 HTS 137.0 | MEKK2wt confirm inactive | MEKK2mut confirm inactive | MEKK3-MEK5 inh inactive
c1ccc(-c2nc3ccccc3[nH]2)cc1	none
CCOc1ccc(S(=O)(=O)N(C)c2ccc(OCC(=O)N3c4ccc(C)cc4C4CN(C)CCC43)cc2)cc1 (stereo not drawn)	MEKK2 WT-MEK5 140 | MEKK2wt confirm inactive | MEKK2mut confirm inactive | MEKK3-MEK5 inh inactive
CCC1=Nc2cc(C(=O)NCCCOC)ccc2Sc2ccccc21	MEKK3 PB1 HTS 125 | MEKK2wt confirm inactive | MEKK2mut confirm inactive | MEKK3-MEK5 inh inactive
O=c1c([N+](=O)[O-])c(N2CCCCCC2)c2ccccc2n1-c1ccccc1	MEKK3 PB1 HTS 49[inhibitor] (no result: MEKK2 WT-MEK5, MEKK2mut PB1 HTS) | MEKK2wt confirm inactive | MEKK2mut confirm inactive | MEKK3-MEK5 inh inactive
Cc1nnc(NN)n(N)c1=O	none
COc1ccc2c(C(=O)c3ccc(C)cc3)n(Cc3ccc(C(N)=O)cc3)[n+]([O-])c2c1	none (no result: MEKK3 PB1 HTS, MEKK2 WT-MEK5, MEKK2mut PB1 HTS)
SC(COCc1ccccc1)CN1CCN(Cc2ccc3c(c2)OCO3)CC1 (stereo not drawn)	MEKK2 WT-MEK5 142 | MEKK2wt confirm inactive | MEKK2mut confirm inactive | MEKK3-MEK5 inh inactive
CCc1nc2c(OCCOc3ccc(F)cc3)cccn2c1N(C)C(=O)CC(C)C	none (no result: MEKK3 PB1 HTS, MEKK2 WT-MEK5, MEKK2mut PB1 HTS)
NS(=O)(=O)c1cnccc1NCCc1ccccc1	none (no result: MEKK3 PB1 HTS, MEKK2 WT-MEK5, MEKK2mut PB1 HTS)
COc1ccc(C(=O)NC2CCCc3ccccc32)cc1OC1CCN(C(C)=O)CC1 (stereo not drawn)	none
O=C(NCc1ccco1)C1CC(c2ccc(Cl)c(Cl)c2)=NO1 (stereo not drawn)	MEKK3 PB1 HTS 39[inhibitor], MEKK2 WT-MEK5 42[inhibitor] | MEKK2wt confirm inactive | MEKK2mut confirm inactive | MEKK3-MEK5 inh inactive
Cc1cc(N/N=C/c2ccccc2F)nc(NCc2ccccc2)n1	none
CC(Cl)C(=O)Nc1cc(C(F)(F)F)ccc1N1CCOCC1 (stereo not drawn)	none
COc1ccc(-c2oc3ncnc(NCCCN(C)C)c3c2-c2ccc(OC)cc2)cc1	MEKK2 WT-MEK5 171, MEKK2mut PB1 HTS 30 | MEKK2wt confirm inactive | MEKK2mut confirm inactive | MEKK3-MEK5 inh inactive
OC(c1cccc(Cl)c1)c1ncc(-c2cccc(C(F)(F)F)c2)[nH]1 (stereo not drawn)	none (no result: MEKK3 PB1 HTS, MEKK2 WT-MEK5, MEKK2mut PB1 HTS)
O=c1[nH]c(Nc2ccc3c(c2)OCCO3)nnc1Cc1ccc(Cl)cc1	MEKK3 PB1 HTS 129 | MEKK2wt confirm inactive | MEKK2mut confirm inactive | MEKK3-MEK5 inh inactive
Cc1cccc(OCC(=O)Nc2ccccc2C(=O)N2CCOCC2)c1	MEKK3 PB1 HTS 130 | MEKK2wt confirm inactive | MEKK2mut confirm inactive | MEKK3-MEK5 inh inactive
CC1CCCCN1CCNC(=O)c1cc2c(-c3ccccc3F)nn(C)c2s1 (stereo not drawn)	MEKK2mut PB1 HTS 24 | MEKK2wt confirm inactive | MEKK2mut confirm inactive | MEKK3-MEK5 inh inactive
COc1ccccc1-c1cc(C(=O)NC2CCN(C)CC2)c2ccc(Cl)c(C)c2n1	MEKK2 WT-MEK5 155, MEKK2mut PB1 HTS 28 | MEKK2wt confirm inactive | MEKK2mut confirm inactive | MEKK3-MEK5 inh inactive
CC(C)(C)c1cc[n+](/C(C(=S)NC2CC2)=C(/[O-])c2ccc(Cl)s2)cc1	MEKK3 PB1 HTS 81[inhibitor] | MEKK2wt confirm inactive | MEKK2mut confirm inactive | MEKK3-MEK5 inh inactive
Cn1nc(-c2ccc(Cl)cc2)c2cc(C(=O)N3CCOCC3)sc21	none
Cc1nc2cc(NC(=O)N3CC4(C)CC3CC(C)(C)C4)ccc2n1C (stereo not drawn)	MEKK3 PB1 HTS 2.0[inhibitor], MEKK2 WT-MEK5 -2.0[inhibitor] | MEKK2wt confirm inactive | MEKK2mut confirm inactive | MEKK3-MEK5 inh inactive
